Measured values reported in PubChem BioAssay (NCATS).
Values joined by “and” are separate entries in the source; they are usually repeats but may differ in a detail not shown here. Equal values may be shown once. Inconclusive results are not listed. Some structures have more than one record in an assay (separate samples or runs), and their calls can disagree. Active and inactive are the calls of the source. Unless noted, calls follow the shape of the dose curve; as a rule, active = well fitted curve in the direction sought with a large enough effect; inconclusive = small, poorly fitted or top-dose-only effect, or another doubt; inactive = no such curve, though single readings can be large; an effect the other way counts as inactive or inconclusive. Non-standard residues stand in square brackets, D forms with d. Residues, ends and D or L forms follow the SMILES beside them. *: point of attachment. Sta = CC(C)C[C@H](N)[C@@H](O)CC(=O)O; Isovaleryl = CC(C)CC(=O)*

Columns and labels:
CAOV3 = assay: Primary qHTS to identify gynecologic anti-cancer compounds using libraries of approved drugs and bioactive compounds (AID 1345084); settings: Gynecologic cancer cell panel viability, ATPlite luminescence, 48 h; series mostly up to 57.5 µM; also: nearly all actives have a fitted effect of over 55% in size; also: potency is read from the fitted curve at half-maximal effect
Procedure, shortened: (§1)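 Cells, 1,000 per well, were allowed to settle for 16 h at 37 C before compound addition. Five concentrations were tested for 48 h, and viability was read by ATPlite luminescence after 15 min at room temperature.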

CASKI = assay: as above; settings: Gynecologic cancer cell panel viability, ATPlite luminescence, 48 h; series mostly up to 57.5 µM
Procedure, shortened: as §1

Es-2 = assay: as above; settings: Gynecologic cancer cell panel viability, ATPlite luminescence, 48 h; series mostly up to 57.5 µM
Procedure, shortened: as §1

HeLa = assay: as above; settings: Gynecologic cancer cell panel viability, ATPlite luminescence, 48 h; series mostly up to 57.5 µM
Procedure, shortened: as §1

Hek293T = assay: as above; settings: Gynecologic cancer cell panel viability, ATPlite luminescence, 48 h, control line for the selectivity index; series mostly up to 57.5 µM
Procedure, shortened: as §1

JEG-3 = assay: as above; settings: Gynecologic cancer cell panel viability, ATPlite luminescence, 48 h; series mostly up to 57.5 µM
Procedure, shortened: as §1

PA-1 = assay: as above; settings: Gynecologic cancer cell panel viability, ATPlite luminescence, 48 h; series mostly up to 57.5 µM
Procedure, shortened: as §1

Tov-21-G = assay: as above; settings: Gynecologic cancer cell panel viability, ATPlite luminescence, 48 h; series mostly up to 57.5 µM
Procedure, shortened: as §1

Tov112D = assay: as above; settings: Gynecologic cancer cell panel viability, ATPlite luminescence, 48 h; series mostly up to 57.5 µM
Procedure, shortened: as §1

[1] = Drug repurposing screens with cells derived from glioblastoma tumor samples (AID 1345199); settings: GBM patient neurospheres viability, ATP luminescence, 48 h; also: nearly all actives have a fitted effect of over 40% in size; also: potency is read from the fitted curve at half-maximal effect; as to activity, negative = cell killing: % is scaled to controls: 0 for no effect and ±100 for the full control effect
Procedure, shortened: (§2)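 Primary testing used CD133+ neurospheres from four GBM patients, seven concentrations, 48 h exposure and ATP-based viability; confirmation added three slower-growing patient lines.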

OV90 = assay: Primary qHTS to identify gynecologic anti-cancer compounds using libraries of approved drugs and bioactive compounds (AID 1345084); settings: Gynecologic cancer cell panel viability, ATPlite luminescence, 48 h; series mostly up to 57.5 µM; also: nearly all actives have a fitted effect of over 55% in size; also: potency is read from the fitted curve at half-maximal effect
Procedure, shortened: as §1

SKOV3 = assay: as above; settings: Gynecologic cancer cell panel viability, ATPlite luminescence, 48 h; series mostly up to 57.5 µM
Procedure, shortened: as §1

astro = assay: Drug repurposing screens with cells derived from glioblastoma tumor samples (AID 1345199); settings: viability, ATP luminescence, 48 h; series mostly up to 45.9 µM; also: nearly all actives have a fitted effect of over 40% in size; also: potency is read from the fitted curve at half-maximal effect; as to activity, negative = cell killing: % is scaled to controls: 0 for no effect and ±100 for the full control effect
Procedure, shortened: as §2

[2] = molecular target: Nuclear receptor subfamily 1 group I member 2 (Rattus norvegicus) (UniProt Q9R1A7); assay: qHTS assay for small molecule activators of the rat pregnane X receptor (rPXR) signaling pathway (AID 651751; call rule not given here; also: 0% is about no effect); settings: rPXR reporter cells, luciferase (One-Glo), 24 h
Sequence of Nuclear receptor subfamily 1 group I member 2 (Rattus norvegicus) (Q9R1A7 whole entry, looked up): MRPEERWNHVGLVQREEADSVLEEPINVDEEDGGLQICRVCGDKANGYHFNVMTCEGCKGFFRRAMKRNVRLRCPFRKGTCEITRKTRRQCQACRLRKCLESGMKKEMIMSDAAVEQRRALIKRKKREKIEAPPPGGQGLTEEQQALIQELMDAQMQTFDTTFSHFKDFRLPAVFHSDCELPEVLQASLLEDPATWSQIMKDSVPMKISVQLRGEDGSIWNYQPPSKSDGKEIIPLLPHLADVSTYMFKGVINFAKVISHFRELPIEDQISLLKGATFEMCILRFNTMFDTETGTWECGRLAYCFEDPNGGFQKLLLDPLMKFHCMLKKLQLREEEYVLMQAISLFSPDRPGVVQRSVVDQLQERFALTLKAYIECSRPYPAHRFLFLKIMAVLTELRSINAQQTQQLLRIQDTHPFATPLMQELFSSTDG

[3] = qHTS assay for small molecule activators of the human pregnane X receptor (PXR) signaling pathway (AID 720659; call rule not given here; also: 0% is about no effect)
[4] = at 46.1 µM (top of the series), tumour line C
[5] = at 45.9 µM (top of the series), tumour line B
[6] = at 45.9 µM (top of the series), tumour line D
[7] = at 46 µM (top of the series), tumour line A
[8] = at 20 µM (top of the series), tumour line C

CN1CCC(=C2c3ccccc3CCc3sccc32)CC1
active: Potency ([1]; tumour line A) 3.98 µM | Potency ([1]; tumour line D) 12.6 µM
inactive: Potency (CAOV3) | Potency (CASKI) | Potency (Es-2) | Potency (HeLa) | Potency (Hek293T) | Potency (JEG-3) | Potency (PA-1) | Potency (Tov-21-G) | Potency (Tov112D) | activity, negative = cell killing [1, 4] 4.48%

CCCCc1ccc2nc(NC(=O)OC)[nH]c2c1
inactive: Potency (CAOV3)
active: Potency (Es-2) 0.562 µM | Potency (HeLa) 0.398 µM | Potency (OV90) 1.58 µM | Potency (PA-1) 0.282 µM | Potency (Tov-21-G) 0.631 µM | Potency (Tov112D) 0.251 µM

Cc1ccc(Nc2nccc(N(C)c3ccc4c(C)n(C)nc4c3)n2)cc1S(N)(=O)=O
inactive: Potency (CAOV3) | Potency (CASKI) | Potency (Es-2) | Potency (Hek293T) | Potency (JEG-3) | Potency (PA-1) | Potency (Tov112D) | activity, negative = cell killing [1, 5] -23.7%
active: Potency (SKOV3) 14.1 µM | Potency ([1]; tumour line A) 2.51 µM | Potency ([1]; tumour line D) 7.08 µM

COc1c2occc2cc2ccc(=O)oc12
inactive: Potency (CAOV3) | Potency (CASKI) | Potency (Es-2) | Potency (HeLa) | Potency (JEG-3) | Potency (OV90) | Potency (PA-1) | Potency (SKOV3) | Potency (Tov-21-G) | Potency (Tov112D) | activity, negative = cell killing [1, 5] -22.6% | activity, negative = cell killing [1, 6] -10.6% | activity, negative = cell killing [1, 4] -21.4% | Potency (astro) | max response [2] 0.0225% and 5.31%

CC(C)CC(=O)N[C@H](C(=O)N[C@H](C(=O)N[C@@H](CC(C)C)[C@@H](O)CC(=O)N[C@@H](C)C(=O)N[C@@H](CC(C)C)[C@@H](O)CC(=O)O)C(C)C)C(C)C (Isovaleryl-VV[Sta]A[Sta]-OH)
inactive: Potency (CAOV3) | Potency (CASKI) | Potency (Es-2) | Potency (HeLa) | Potency (Hek293T) | Potency (JEG-3) | Potency (OV90) | Potency (PA-1) | Potency (Tov-21-G) | Potency (Tov112D) | activity, negative = cell killing [1, 5] -11.5% | activity, negative = cell killing [1, 6] -9.71% | activity, negative = cell killing [1, 7] -22.1% | activity, negative = cell killing [1, 4] -23.6% | Potency (astro)

NNc1nncc2ccccc12
inactive: Potency (CAOV3) | Potency (CASKI) | Potency (Es-2) | Potency (HeLa) | Potency (Hek293T) | Potency (JEG-3) | Potency (PA-1) | Potency (SKOV3) | Potency (Tov-21-G) | Potency (Tov112D) | activity, negative = cell killing [1, 8] -13.5% | activity, negative = cell killing ([1]; at 21.2 µM (top of the series), tumour line B) -20% | activity, negative = cell killing ([1]; at 21.2 µM (top of the series), tumour line D) -12.5% | Potency (astro)

CN(C)c1ccc2nc3ccc(=[N+](C)C)cc-3sc2c1
active: Potency (CAOV3) 3.98 µM | Potency (CASKI) 7.08 µM | Potency (Es-2) 1.78 µM | Potency (Hek293T) 14.1 µM | Potency (JEG-3) 2 µM | Potency (OV90) 12.6 µM | Potency (PA-1) 0.891 µM | Potency (Tov-21-G) 10 µM | Potency (Tov112D) 6.31 µM | Potency (astro) 5.01 µM
inactive: outcome [3]

CCCc1cc(=O)[nH]c(=S)[nH]1
inactive: Potency (CAOV3) | Potency (CASKI) | Potency (Es-2) | Potency (HeLa) | Potency (Hek293T) | Potency (JEG-3) | Potency (OV90) | Potency (PA-1) | Potency (Tov-21-G) | Potency (Tov112D) | activity, negative = cell killing [1, 5] -8.42% | activity, negative = cell killing [1, 6] -9.52% | activity, negative = cell killing [1, 4] -10.7% | Potency (astro) | max response [2] -3.12% and -0.189% | outcome [3]

Cc1ncc([N+](=O)[O-])n1CC(C)O (centres undefined)
inactive: Potency (CAOV3) | Potency (CASKI) | Potency (Es-2) | Potency (HeLa) | Potency (Hek293T) | Potency (OV90) | Potency (PA-1) | Potency (SKOV3) | Potency (Tov-21-G) | Potency (Tov112D) | Potency (astro)

CCCOc1ccc2nc(NC(=O)OC)[nH]c2c1
active: Potency (Es-2) 0.631 µM | Potency (HeLa) 0.282 µM | Potency (JEG-3) 1 µM | Potency (PA-1) 0.282 µM | Potency (Tov-21-G) 0.316 µM | Potency (Tov112D) 0.316 µM
inactive: Potency (CAOV3)

CC(=O)O[C@H]1C(=O)[C@@]2(C)C([C@H](OC(=O)c3ccccc3)[C@]3(O)C[C@H](OC(=O)[C@H](O)[C@@H](NC(=O)c4ccccc4)c4ccccc4)C(C)=C1C3(C)C)[C@]1(OC(C)=O)CO[C@@H]1C[C@@H]2O (some centres undefined)
active: Potency (Es-2) 0.282 µM | Potency (HeLa) 0.0794 µM
inactive: Potency (CAOV3) | Potency (Hek293T) | Potency (JEG-3) | Potency (OV90)

COc1ccccc1N1CCN(CCN(C(=O)C2CCCCC2)c2ccccn2)CC1
inactive: Potency (CAOV3) | Potency (CASKI) | Potency (Es-2) | Potency (HeLa) | Potency (OV90) | Potency (PA-1) | Potency (SKOV3) | Potency (Tov-21-G) | Potency (Tov112D)

Cc1cccc(CN2CCN(C(c3ccccc3)c3ccc(Cl)cc3)CC2)c1 (centres undefined)
inactive: Potency (CAOV3) | Potency (CASKI) | Potency (Es-2) | Potency (HeLa) | Potency (Hek293T) | Potency (JEG-3) | Potency (PA-1) | Potency (SKOV3) | Potency (Tov-21-G) | Potency (Tov112D) | activity, negative = cell killing [1, 8] -7.92% | Potency (astro)
active: Potency ([1]; tumour line A) 5.62 µM

CCC1=C(C)CN(C(=O)NCCc2ccc(S(=O)(=O)NC(=O)NC3CCC(C)CC3)cc2)C1=O (centres undefined)
inactive: Potency (CAOV3) | Potency (CASKI) | Potency (Es-2) | Potency (HeLa) | Potency (Hek293T) | Potency (JEG-3) | Potency (OV90) | Potency (PA-1) | Potency (Tov-21-G) | Potency (Tov112D) | activity, negative = cell killing [1, 5] 4.42% | activity, negative = cell killing [1, 6] -28.4% | activity, negative = cell killing [1, 4] -8.33% | Potency (astro)

CCN(CC)C(=S)SSC(=S)N(CC)CC
inactive: Potency (HeLa) | max response [2] -4.1%
35.5 µM (active) and inactive: Potency (CASKI)
active: Potency (CAOV3) 7.08 µM | Potency (Es-2) 15.8 µM | Potency (Hek293T) 8.91 µM | Potency (JEG-3) 28.2 µM | Potency (OV90) 4.47 µM | Potency (SKOV3) 631 nM and 1.41 µM | Potency (astro) 63.1 µM

Cc1nc(Nc2ncc(C(=O)Nc3c(C)cccc3Cl)s2)cc(N2CCN(CCO)CC2)n1
active: Potency (CAOV3) 8.91 µM | Potency (PA-1) 0.251 µM | Potency (SKOV3) 14.1 µM
inactive: Potency (HeLa) | Potency (Hek293T) | Potency (JEG-3) | Potency (Tov112D)

COc1cc2c(N3CCN(C(=O)Nc4ccc(OC(C)C)cc4)CC3)ncnc2cc1OCCCN1CCCCC1
inactive: Potency (CASKI) | Potency (Es-2) | Potency (HeLa) | Potency (Hek293T) | Potency (JEG-3) | Potency (OV90) | Potency (PA-1) | Potency (SKOV3) | Potency (Tov-21-G) | Potency (Tov112D)

CC(=O)Nc1ccc(O)cc1
inactive: Potency (CAOV3) | Potency (CASKI) | Potency (Es-2) | Potency (HeLa) | Potency (Hek293T) | Potency (JEG-3) | Potency (OV90) | Potency (PA-1) | Potency (Tov-21-G) | Potency (Tov112D) | activity, negative = cell killing [1, 5] -10.5% | activity, negative = cell killing [1, 6] -3.31% | activity, negative = cell killing [1, 7] -25.4% | activity, negative = cell killing [1, 4] -7.56% | Potency (astro) | outcome [3]
